Screening results from PubChem.
TDP43 rescue – TDP-43 toxicity inhibition in yeast | TDP-43 expressing yeast growth rescue, BacTiter-Glo, 24 h | Potency, µM (titrated, usually from 46.1 µM), for inactives: at the highest dose growth rescue (activation), actives largely listed as activators | 410,000 tested, 1.8% active | AID 652104; also: % of control where 0% means no effect; nearly all actives have a fitted effect of over 50% in size
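Cell-based yeast growth screen: TDP-43 expression induced in galactose, inoculum OD600=0.02 after raffinose pregrowth to mid-log. Read-out BacTiter-Glo luminescence at 24 hr, 30 deg C; inhibition of toxicity seen as signal increase.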
aSyn rescue – rescues yeast growth from alpha-synuclein toxicity; 370,000 tested, 0.14% active; Potency, µM (doses to about 46.1 µM), inactives show top-dose growth rescue (activation), actives largely listed as activators; Yeast expressing alpha-synuclein, growth rescue, BacTiter-Glo, 24 h; also: % of control where 0% means no effect; nearly all actives have a fitted effect of over 65% in size
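Rescue of yeast growth: cells expressing toxic alpha-synuclein, induced in galactose at OD600 0.02, incubated with compound 24 h at 30 C. ATP luminescence quantified growth; inhibitors of toxicity appear as activators.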
FUS yeast rescue – FUS proteinopathy suppression in yeast; S. cerevisiae FUS-expressing, growth rescue, OD600, 24 h; Potency, µM (series often up to 76.6 µM), actives largely listed as activators; 390,000 tested, 0.24% active; AID 1347120;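 also: plate controls were DMSO vehicle for no effect and reference control for full effect; nearly all actives have a fitted effect of over 55% in size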
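Yeast expressing FUS under galactose induction, OD 0.005 in 2% galactose medium; compounds in a dilution series, 24 h at 30C. Growth rescue by absorbance at 600 nm; CP55940 positive control, DMSO negative.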
Mito fusion yeast – mitochondrial division inhibition or fusion activation; S. cerevisiae fusion-defective mutant growth rescue, CellTiterGlo 48 h; Potency, µM (series often up to 46.1 µM), without a hit: at the top dose growth rescue (activation), most hits filed as activators; 320,000 tested, 0.23% active; AID 485298; also: % of control where 0% means no effect; nearly all actives have a fitted effect of over 45% in size
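Read-out: ATP-based luminescence (CellTiterGlo, 10 min ambient) reporting growth of fusion-defective ts yeast after 48 hours at 37C on glycerol/ethanol YPEG medium in the presence of compound.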
Abeta yeast res – compounds reversing amyloid beta toxicity in yeast; yeast expressing A-beta42, growth rescue, OD600, 48 h; response scale: 0% DMSO, 100% iron-clioquinol control; Potency, µM (titrated, usually from 46.1 µM), actives largely listed as activators; 410,000 tested, 0.063% active; AID 1347071; also: nearly all actives have a fitted effect of over 55% in size
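Growth rescue measured by 600 nm absorbance after 48 h yeast culture at 30 C with compound. Values normalized between DMSO and an equimolar ferric chloride plus clioquinol control.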
* marks the source's active call; other numbers are inactive results; i = inactive; ? = inconclusive; . = no result shown; [ ] = remark or other dose. This is a sample that favours compounds with a hit; in the whole collection about 2.2% have one here. Calls follow the shape of the dose curve; as a rule, active = well fitted curve in the direction sought with a large enough effect; inconclusive = small, poorly fitted or top-dose-only effect, or another doubt; inactive = no such curve, though single readings can be large; an effect the other way counts as inactive or inconclusive. Potency is read from the fitted curve at half-maximal effect.

SMILES	TDP43 rescue	aSyn rescue	FUS yeast rescue	Mito fusion yeast	Abeta yeast res
O=C(NCCOc1ccccc1Cl)C(=O)c1c[nH]c2ccccc12	11µM*	1%	i	7%	i
Cc1cc(C)cc(OCc2nnc(SCC(=O)c3ccccc3)o2)c1	25%	3%	i	0%	i
CCOc1ccc(CNC(=O)C2Cc3cc(S(=O)(=O)N4CCCCCC4)ccc3N2C(C)=O)cc1 (stereo not drawn)	20%	.	i	.	i
N#CC(C#N)=C1C=CC=CN1/C(=C\c1ccccc1)C(=O)c1cccs1	4.5µM*	?	i	15%	i
CNC(=O)C1CCC(Cn2c(=O)c3sccc3n(CC(=O)Nc3cc(C)cc(C)c3)c2=O)CC1 (stereo not drawn)	13%	.	i	.	i
Cc1ccccc1C(=O)NNC(=S)NC(=O)c1cccs1	?	3.5µM*	i	-15%	i
COc1cc(/C=C/c2ccnc3ccccc23)ccc1N(C)C	.	-3%	.	.	.
Cc1nc2ccc(S(=O)(=O)Nc3cccc(-c4nc5cccnc5s4)c3C)cc2s1	?	11%	i	18µM*	i
O[C@@H]1COC(Nc2ccc(N=Nc3ccccc3)cc2)C[C@@H]1O (stereo partly drawn)	13µM*	-2%	i	-3%	i
Clc1nnc(NC2CCCCC2)c(Cl)c1Cl	22µM*	?	i	.	i
O=C1Nc2ccccc2C1Cc1ccc(Br)cc1 (stereo not drawn)	16µM*	.	i	.	?
O=S(=O)(NCc1ccco1)c1ccc2ccccc2c1	?	0%	i	-2%	i
C=CCOn1c(C)c(C(C)=O)c2c3no[n+]([O-])c3ccc21	7.1µM*	5%	i	2%	i
COc1ccccc1-c1nc2c(c(SCC(=O)Nc3ccc(C)c(C)c3)n1)Cc1c(CO)cnc(C)c1O2	19%	.	i	.	i
Brc1ccc(CSc2ncnc3nc[nH]c23)cc1	?	-12%	i	13µM*	i
CCOc1ncccc1C(=O)Nc1ccc(F)cc1	-1%	-24%	i	2%	i
CC(=O)c1cccc(N(C(=O)Cn2nnc3ccccc32)C(C(=O)NCc2ccccc2)c2ccc(F)cc2)c1 (stereo not drawn)	-6%	.	i	.	i
O=C(O)CC1(CC(=O)Nc2ccc3c(c2)OCCCO3)CCCCC1	0%	-4%	i	1%	i
Cc1ccccc1OCC(=O)Nc1ccc2c(c1)OCCO2	?	0%	i	-4%	i
C=CCc1cccc(/C=N/NC(=O)c2ccccc2Br)c1O	16µM*	?	i	0%	?
CCN1CCN(C(=O)CS(=O)(=O)Cc2nc(-c3ccccc3C)oc2C)CC1	-17%	-5%	i	3%	i
C/C(=N\Nc1ccc(C(=O)O)cc1)c1ccc(-n2ccnc2)cc1	19%	11%	i	-5%	i
O=C(Nc1nccs1)c1ccc(COc2ccccc2Cl)o1	7.1µM*	-3%	i	20%	i
COC(=O)c1ccc2nc(-c3ccco3)c(Cc3cccc(F)c3)n2c1	14µM*	?	i	.	i
COc1cccc(/C(=N/O)C2CC2c2ccc(Cl)cc2)c1 (stereo not drawn)	16µM*	10%	i	4%	i
SMILES	TDP43 rescue	aSyn rescue	FUS yeast rescue	Mito fusion yeast	Abeta yeast res
CCOC(=O)N1CCN(C(=O)C[C@H]2C[C@@]3(C(=O)OC)C(=C[C@H](C4CCCC4)O[C@@H]3C)N(CCc3ccc(OC)c(OC)c3)C2=O)CC1	.	.	i	.	.
Fc1ccc(-c2noc3ncnc(N4CCCCC4)c23)cc1	16%	.	i	.	i
Cc1cccc(-c2noc(CNC(=O)c3ccc(C)cc3C)n2)c1	2%	.	i	.	i
C/C=C/C(=O)N1CCc2cc(S(=O)(=O)N(C)Cc3ccco3)ccc21	.	.	i	.	.
Cc1c(Cl)cccc1NC(=O)c1ccc2nc(C(C)C)oc2c1	0%	.	i	.	i
COc1cc(NC(=O)c2cc(C)on2)cc(C(=O)Nc2cccc(C(F)(F)F)c2)c1	13µM*	1%	i	-50%	i
O=C1Nc2ccc(Br)cc2/C1=C/C1CC=CCC1 (stereo not drawn)	20µM*	-77%	i	5%	i
CCCCC(c1nnnn1CC1CCCO1)N1CCN(c2cc(Cl)ccc2C)CC1 (stereo not drawn)	18µM*	-14%	.	1%	i
Cc1ncc(C)c2c([N+](=O)[O-])cccc12	?	1%	i	.	i
COc1c(F)cccc1C1=CC(=O)C[C@H](c2ccc(F)cc2)C1	18µM*	5%	i	.	i
O=C(O)c1ccc(N/N=C2/CCSc3ccc(F)cc32)cc1	10µM*	3%	i	1%	i
COc1cccc(N/C=C/C(=O)c2ccc(OC)c(OC)c2)c1	2%	?	i	-10%	i
COc1ccc(-c2csc(C(O)c3ccc(F)cc3)n2)cn1 (stereo not drawn)	35µM*	2%	i	.	i
O=C(CN1CCC(NC(=O)Nc2ccc(Cl)cc2)CC1)Nc1ccc2c(c1)OCCO2	.	.	i	.	.
O=C(Cn1nc(-c2ccco2)ccc1=O)Nc1cc(Cl)ccc1Cl	13µM*	13%	i	13%	i
CC(C)NC(=O)NC1CCN(CC(=O)Nc2ccc3c(c2)OCCO3)CC1	.	.	i	.	.
CC(C)c1cnc2c(c1SCc1ccc([N+](=O)[O-])cc1)c(=O)n(C)c(=O)n2C	29%	.	i	.	i
O=c1c2ccccc2nnn1COc1cccc2ccccc12	13µM*	?	i	-7%	i
O=C(Nc1ccc(C(=O)N2CCN(c3ccc(Cl)cc3)CC2)cc1)C1=CSCCO1	-12%	1%	i	-5%	i
COc1ccccc1CC(=O)Nc1nc(-c2ccc(F)c(F)c2)cs1	18µM*	-7%	i	0%	i
